Test results from PubChem BioAssay (EPA / NIEHS).
Active and inactive are the calls of the source. How the source made its calls: active means hit-call score of the fitted dose curve at least 0.9, where 1 is the maximum; inactive means score below 0.9.

Test system: not listed separately
Assay: ATG_SREBP_CIS: Attagene CIS-FACTORIAL HepG2 Assay for human Sterol Regulatory Element Binding (SREBP) (AID 2282962)
Conditions: HepG2 Attagene cis-factorial SREBP reporter, mRNA; actives raise or lower the signal
Outline: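 Transfected HepG2 (cis-regulated reporter library, endogenous TFs) → compound 24 h → total RNA → oligo(dT) RT → reporter-specific PCR → FAM primer extension, HpaI cut → CE fluorescence. Fit bidirectional vs DMSO.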

| SMILES | outcome | AC50 |
| --- | --- | --- |
| Nc1ccc(-c2ccc(N)c(N)c2)cc1N | inactive |  |
| CCOP(O)OCC | inactive |  |
| C#CC1(O)CCCCC1 | inactive |  |
| O=c1[nH]c(Cl)c(Cl)cc1Cl | inactive |  |
| CCC(C)c1cc(C(C)(C)C)cc(-n2nc3ccccc3n2)c1O (centres undefined) | inactive |  |
| [CH3][Sn]([Cl])([Cl])[Cl] | inactive |  |
| Nc1c(Cl)c(Cl)c(Cl)c(Cl)c1Cl | inactive |  |
| COC(=O)c1ccccc1S(=O)(=O)NC(=O)Nc1nc(C)cc(C)n1 | inactive |  |
| Nc1ccccc1C(=O)OCCc1ccccc1 | inactive |  |
| N#Cc1cccc(C#N)c1 | inactive |  |
| Nc1cc(Cl)cc(Cl)c1 | inactive |  |
| COC(C)(C)CCC[C@H](C)C/C=C/C(C)=C/C(=O)OC(C)C | inactive |  |
| [CH3][Sn]([CH3])([Cl])[Cl] | inactive |  |
| CC(Cc1ccc(C(C)(C)C)cc1)CN1C[C@@H](C)O[C@@H](C)C1 (some centres undefined) | inactive |  |
| O=C(O)c1cc[c]([Hg][Cl])cc1 | inactive |  |
| C[N+](C)(C)CC(=O)O | inactive |  |
| O=S(=O)(c1ccccc1)c1ccccc1 | inactive |  |
| Clc1ccc(-c2ccccc2)cc1 | inactive |  |
| CN(C)C(=O)C(c1ccccc1)c1ccccc1 | inactive |  |
| O=P(O)(Oc1ccccc1)Oc1ccccc1 | inactive |  |
| CC1CCCC1.[C-]#[O+].[C-]#[O+].[C-]#[O+].[Mn] | inactive |  |
| O=C(O)COc1ccccc1 | inactive |  |
| CCC(=O)c1ccc(Cl)cc1 | inactive |  |
| Cc1ccc(N(SC(F)(Cl)Cl)S(=O)(=O)N(C)C)cc1 | inactive |  |
| CC1(C)CC(=O)CC(C)(C)N1[O] | inactive |  |
| SCc1ccco1 | inactive |  |
| Oc1cc(Cl)ccc1Cl | inactive |  |
| C[C@]12CCC(=O)C(O)=C1CC[C@@H]1[C@@H]2CC[C@]2(C)C(=O)CC[C@@H]12 |  | 27.6 µM (active) |
| CSc1nc(N=[N+]=[N-])nc(NC(C)C)n1 | inactive |  |
| O=[N+]([O-])O.O=[N+]([O-])O.[Cd] | inactive |  |

Biological target: Signal transducer and activator of transcription 3 (Homo sapiens) (UniProt P40763)
Sequence (P40763 whole entry, looked up): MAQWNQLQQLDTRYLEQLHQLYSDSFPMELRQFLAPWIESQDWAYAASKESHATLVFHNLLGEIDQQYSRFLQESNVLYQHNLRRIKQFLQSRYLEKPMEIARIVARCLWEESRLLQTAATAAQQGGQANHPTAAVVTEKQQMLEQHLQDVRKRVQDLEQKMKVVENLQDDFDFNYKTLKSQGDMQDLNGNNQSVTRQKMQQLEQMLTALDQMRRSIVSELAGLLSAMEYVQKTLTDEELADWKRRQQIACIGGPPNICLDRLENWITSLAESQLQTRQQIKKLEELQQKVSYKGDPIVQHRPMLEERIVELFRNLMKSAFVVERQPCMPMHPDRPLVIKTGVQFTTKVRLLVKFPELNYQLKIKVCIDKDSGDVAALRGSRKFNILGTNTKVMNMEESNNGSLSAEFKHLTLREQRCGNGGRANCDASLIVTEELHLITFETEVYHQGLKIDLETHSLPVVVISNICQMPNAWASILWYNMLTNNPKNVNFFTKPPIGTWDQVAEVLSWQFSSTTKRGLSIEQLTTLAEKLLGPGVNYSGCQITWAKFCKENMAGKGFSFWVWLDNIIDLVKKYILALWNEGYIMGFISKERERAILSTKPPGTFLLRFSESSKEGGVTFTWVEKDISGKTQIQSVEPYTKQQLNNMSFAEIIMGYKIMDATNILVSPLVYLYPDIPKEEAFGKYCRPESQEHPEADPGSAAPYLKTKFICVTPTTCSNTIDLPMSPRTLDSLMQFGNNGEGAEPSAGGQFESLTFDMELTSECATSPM
Assay: ATG_STAT3_CIS: Attagene CIS-FACTORIAL HepG2 Assay for human Signal Transducer and Activator of Transcription 3 (STAT3) (AID 2282963)
Conditions: HepG2, Attagene cis-factorial STAT3 reporter transcription; actives raise or lower the signal
Outline: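 HepG2 cells transiently transfected with multiple cis-element-driven reporter units report endogenous transcription factor activity. After 24 h compound exposure, reporter mRNA is measured by RT-PCR, 6-FAM labelling, HpaI digestion and capillary electrophoresis. Fitted bidirectionally versus DMSO.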

| SMILES | outcome | AC50 |
| --- | --- | --- |
| Nc1ccc(-c2ccc(N)c(N)c2)cc1N | inactive |  |
| CCOP(O)OCC | inactive |  |
| C#CC1(O)CCCCC1 | inactive |  |
| O=c1[nH]c(Cl)c(Cl)cc1Cl | inactive |  |
| CCC(C)c1cc(C(C)(C)C)cc(-n2nc3ccccc3n2)c1O (centres undefined) | inactive |  |
| [CH3][Sn]([Cl])([Cl])[Cl] | inactive |  |
| Nc1c(Cl)c(Cl)c(Cl)c(Cl)c1Cl | inactive |  |
| COC(=O)c1ccccc1S(=O)(=O)NC(=O)Nc1nc(C)cc(C)n1 | inactive |  |
| Nc1ccccc1C(=O)OCCc1ccccc1 | inactive |  |
| N#Cc1cccc(C#N)c1 | inactive |  |
| O=C(O)CCCc1ccc(N(CCCl)CCCl)cc1 | inactive |  |
| Nc1cc(Cl)cc(Cl)c1 | inactive |  |
| COc1ncc(F)c2nc(S(=O)(=O)Nc3c(F)cccc3F)nn12 | inactive |  |
| COC(C)(C)CCC[C@H](C)C/C=C/C(C)=C/C(=O)OC(C)C | inactive |  |
| [CH3][Sn]([CH3])([Cl])[Cl] | inactive |  |
| BrCBr | inactive |  |
| CCc1cccc(C)c1N(C(=O)CCl)[C@@H](C)COC | inactive |  |
| O=P1(NCCCl)OCCCN1CCCl (centres undefined) | inactive |  |
| CC(Cc1ccc(C(C)(C)C)cc1)CN1C[C@@H](C)O[C@@H](C)C1 (some centres undefined) | inactive |  |
| O=C(O)c1cc[c]([Hg][Cl])cc1 | inactive |  |

| SMILES | outcome | AC50 |
| --- | --- | --- |
| C[N+](C)(C)CC(=O)O | inactive |  |
| O=S(=O)(c1ccccc1)c1ccccc1 | inactive |  |
| Clc1ccc(-c2ccccc2)cc1 | inactive |  |
| CN(C)C(=O)C(c1ccccc1)c1ccccc1 | inactive |  |
| C=CCc1ccc(OC(=O)Cc2ccccc2)c(OC)c1 | inactive |  |
| O=P(O)(Oc1ccccc1)Oc1ccccc1 | inactive |  |
| CC1CCCC1.[C-]#[O+].[C-]#[O+].[C-]#[O+].[Mn] | inactive |  |
| O=C(O)COc1ccccc1 | inactive |  |
| [Cl][Sb]([Cl])[Cl] | inactive |  |
| CCC(=O)c1ccc(Cl)cc1 | inactive |  |
| Cc1ccc(N(SC(F)(Cl)Cl)S(=O)(=O)N(C)C)cc1 | inactive |  |
| CC1(C)CC(=O)CC(C)(C)N1[O] | inactive |  |
| SCc1ccco1 | inactive |  |
| O=CNC(N1CCN(C(NC=O)C(Cl)(Cl)Cl)CC1)C(Cl)(Cl)Cl (centres undefined) | inactive |  |
| Oc1cc(Cl)ccc1Cl | inactive |  |
| O=[N+]([O-])c1cc(C(F)(F)F)c(Cl)c([N+](=O)[O-])c1Cl | inactive |  |
| C[C@]12CCC(=O)C(O)=C1CC[C@@H]1[C@@H]2CC[C@]2(C)C(=O)CC[C@@H]12 | inactive |  |
| CSc1nc(N=[N+]=[N-])nc(NC(C)C)n1 | inactive |  |
| O=[N+]([O-])O.O=[N+]([O-])O.[Cd] |  | 11.1 µM (active) |
